Experimental data: PubChem BioAssay AID602198 (NMMLSC, 2012)
Results with a measured potency or affinity are listed apart. The source made the active and inactive calls. No rule for the calls is given here.

Test: yeast V-ATPase proton pumping modulator potency, dose response, S. cerevisiae, pHLuorin, cherry pick 2 (AID 602198)

SMILES: Cc1ccsc1/C=C1\C(=O)NC(=S)N(C)C1=O
- outcome: inactive

SMILES: COc1ccc(N2C(=O)/C(=C/c3ccc(C)o3)C(=O)NC2=S)cc1
- outcome: inactive
